From the supplement of paper PMC10849652 come the findings set out here.

Of roughly 8,800 targets only a part is listed; those with a hit were picked by preference. About 0.5% of all pairs of compound and target were hits. Values without a mark were called inactive.

Chain of UniProt Q13409 (Q13409 whole entry, looked up): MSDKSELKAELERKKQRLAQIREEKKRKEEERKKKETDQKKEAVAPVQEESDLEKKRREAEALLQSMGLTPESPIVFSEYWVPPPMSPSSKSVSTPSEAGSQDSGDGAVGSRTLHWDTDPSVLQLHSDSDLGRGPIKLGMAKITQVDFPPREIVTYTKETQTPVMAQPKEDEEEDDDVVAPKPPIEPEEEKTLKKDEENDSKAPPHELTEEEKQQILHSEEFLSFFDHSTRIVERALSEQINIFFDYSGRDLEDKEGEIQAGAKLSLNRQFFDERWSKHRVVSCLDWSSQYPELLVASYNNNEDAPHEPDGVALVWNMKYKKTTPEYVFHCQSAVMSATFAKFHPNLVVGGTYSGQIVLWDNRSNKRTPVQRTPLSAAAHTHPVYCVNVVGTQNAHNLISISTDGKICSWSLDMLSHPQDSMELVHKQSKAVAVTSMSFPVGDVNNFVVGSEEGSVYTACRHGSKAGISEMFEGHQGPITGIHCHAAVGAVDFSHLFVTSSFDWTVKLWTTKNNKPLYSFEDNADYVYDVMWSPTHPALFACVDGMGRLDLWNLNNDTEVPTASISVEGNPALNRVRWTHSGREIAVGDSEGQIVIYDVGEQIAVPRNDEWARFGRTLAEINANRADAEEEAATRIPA
Chain of UniProt Q01844 (Q01844 whole entry, looked up): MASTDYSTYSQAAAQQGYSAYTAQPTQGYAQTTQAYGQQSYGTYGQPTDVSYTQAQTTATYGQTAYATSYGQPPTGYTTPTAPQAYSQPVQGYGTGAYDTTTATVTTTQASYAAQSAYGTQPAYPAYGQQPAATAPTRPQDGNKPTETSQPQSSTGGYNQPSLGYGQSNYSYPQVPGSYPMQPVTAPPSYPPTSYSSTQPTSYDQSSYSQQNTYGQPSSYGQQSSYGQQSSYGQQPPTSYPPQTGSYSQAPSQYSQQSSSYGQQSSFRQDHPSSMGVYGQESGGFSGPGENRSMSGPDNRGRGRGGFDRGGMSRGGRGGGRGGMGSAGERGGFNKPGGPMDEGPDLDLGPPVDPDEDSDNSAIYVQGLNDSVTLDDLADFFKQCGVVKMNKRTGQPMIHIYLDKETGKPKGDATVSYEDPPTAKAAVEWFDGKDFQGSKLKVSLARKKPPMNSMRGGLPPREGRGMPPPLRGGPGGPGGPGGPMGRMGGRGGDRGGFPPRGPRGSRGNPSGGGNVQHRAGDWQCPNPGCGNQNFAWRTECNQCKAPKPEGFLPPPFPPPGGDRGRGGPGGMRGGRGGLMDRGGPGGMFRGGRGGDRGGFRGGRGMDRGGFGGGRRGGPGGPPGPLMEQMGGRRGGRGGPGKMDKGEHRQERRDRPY
Chain of UniProt O14893 (O14893 whole entry, looked up): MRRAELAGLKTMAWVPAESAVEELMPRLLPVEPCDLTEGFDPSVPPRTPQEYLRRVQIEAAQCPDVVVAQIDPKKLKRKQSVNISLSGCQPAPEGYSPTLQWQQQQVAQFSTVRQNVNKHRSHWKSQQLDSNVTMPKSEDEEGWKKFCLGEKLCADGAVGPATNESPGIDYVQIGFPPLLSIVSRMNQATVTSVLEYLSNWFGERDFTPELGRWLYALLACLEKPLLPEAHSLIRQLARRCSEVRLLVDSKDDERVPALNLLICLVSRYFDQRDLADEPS
Chain of UniProt P57678 (P57678 whole entry, looked up): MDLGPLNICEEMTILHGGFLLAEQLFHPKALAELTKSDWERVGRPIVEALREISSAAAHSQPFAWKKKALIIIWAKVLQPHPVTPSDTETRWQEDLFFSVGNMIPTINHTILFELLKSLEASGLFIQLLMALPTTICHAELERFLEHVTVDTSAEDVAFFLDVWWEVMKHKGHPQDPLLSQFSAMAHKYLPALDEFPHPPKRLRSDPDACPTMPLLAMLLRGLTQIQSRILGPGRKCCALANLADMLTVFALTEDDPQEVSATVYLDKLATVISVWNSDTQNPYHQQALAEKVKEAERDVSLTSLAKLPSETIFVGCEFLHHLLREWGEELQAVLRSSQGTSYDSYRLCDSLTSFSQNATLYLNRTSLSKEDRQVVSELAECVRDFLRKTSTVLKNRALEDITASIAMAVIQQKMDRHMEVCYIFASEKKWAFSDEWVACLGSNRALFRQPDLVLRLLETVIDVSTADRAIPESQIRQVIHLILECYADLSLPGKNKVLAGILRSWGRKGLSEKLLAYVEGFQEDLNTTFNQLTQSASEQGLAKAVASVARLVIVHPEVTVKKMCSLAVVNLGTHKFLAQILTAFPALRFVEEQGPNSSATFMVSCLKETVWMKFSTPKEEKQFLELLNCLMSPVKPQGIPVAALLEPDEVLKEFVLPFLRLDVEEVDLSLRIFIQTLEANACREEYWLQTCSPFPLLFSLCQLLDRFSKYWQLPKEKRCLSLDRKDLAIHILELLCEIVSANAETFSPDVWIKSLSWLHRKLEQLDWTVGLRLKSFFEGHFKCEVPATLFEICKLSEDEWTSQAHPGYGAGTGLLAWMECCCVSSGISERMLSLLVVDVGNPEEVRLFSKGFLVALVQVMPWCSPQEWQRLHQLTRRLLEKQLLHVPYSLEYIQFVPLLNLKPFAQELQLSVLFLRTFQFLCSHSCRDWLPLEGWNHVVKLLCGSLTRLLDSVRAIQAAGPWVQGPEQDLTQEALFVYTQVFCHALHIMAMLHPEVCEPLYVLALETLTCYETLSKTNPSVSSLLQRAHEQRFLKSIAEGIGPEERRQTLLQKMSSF
Chain of UniProt Q9H410 (Q9H410 whole entry, looked up): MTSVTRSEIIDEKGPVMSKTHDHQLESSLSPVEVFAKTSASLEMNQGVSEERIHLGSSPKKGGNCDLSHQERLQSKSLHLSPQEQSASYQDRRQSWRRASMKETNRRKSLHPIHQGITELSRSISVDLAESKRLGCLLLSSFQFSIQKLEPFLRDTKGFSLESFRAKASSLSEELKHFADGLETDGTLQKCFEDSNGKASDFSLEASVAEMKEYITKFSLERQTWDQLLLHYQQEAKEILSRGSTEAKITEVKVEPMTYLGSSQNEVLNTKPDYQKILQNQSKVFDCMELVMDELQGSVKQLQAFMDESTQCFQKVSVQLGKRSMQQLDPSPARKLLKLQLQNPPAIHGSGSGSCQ
Chain of UniProt Q6Y7W6 (Q6Y7W6 whole entry, looked up): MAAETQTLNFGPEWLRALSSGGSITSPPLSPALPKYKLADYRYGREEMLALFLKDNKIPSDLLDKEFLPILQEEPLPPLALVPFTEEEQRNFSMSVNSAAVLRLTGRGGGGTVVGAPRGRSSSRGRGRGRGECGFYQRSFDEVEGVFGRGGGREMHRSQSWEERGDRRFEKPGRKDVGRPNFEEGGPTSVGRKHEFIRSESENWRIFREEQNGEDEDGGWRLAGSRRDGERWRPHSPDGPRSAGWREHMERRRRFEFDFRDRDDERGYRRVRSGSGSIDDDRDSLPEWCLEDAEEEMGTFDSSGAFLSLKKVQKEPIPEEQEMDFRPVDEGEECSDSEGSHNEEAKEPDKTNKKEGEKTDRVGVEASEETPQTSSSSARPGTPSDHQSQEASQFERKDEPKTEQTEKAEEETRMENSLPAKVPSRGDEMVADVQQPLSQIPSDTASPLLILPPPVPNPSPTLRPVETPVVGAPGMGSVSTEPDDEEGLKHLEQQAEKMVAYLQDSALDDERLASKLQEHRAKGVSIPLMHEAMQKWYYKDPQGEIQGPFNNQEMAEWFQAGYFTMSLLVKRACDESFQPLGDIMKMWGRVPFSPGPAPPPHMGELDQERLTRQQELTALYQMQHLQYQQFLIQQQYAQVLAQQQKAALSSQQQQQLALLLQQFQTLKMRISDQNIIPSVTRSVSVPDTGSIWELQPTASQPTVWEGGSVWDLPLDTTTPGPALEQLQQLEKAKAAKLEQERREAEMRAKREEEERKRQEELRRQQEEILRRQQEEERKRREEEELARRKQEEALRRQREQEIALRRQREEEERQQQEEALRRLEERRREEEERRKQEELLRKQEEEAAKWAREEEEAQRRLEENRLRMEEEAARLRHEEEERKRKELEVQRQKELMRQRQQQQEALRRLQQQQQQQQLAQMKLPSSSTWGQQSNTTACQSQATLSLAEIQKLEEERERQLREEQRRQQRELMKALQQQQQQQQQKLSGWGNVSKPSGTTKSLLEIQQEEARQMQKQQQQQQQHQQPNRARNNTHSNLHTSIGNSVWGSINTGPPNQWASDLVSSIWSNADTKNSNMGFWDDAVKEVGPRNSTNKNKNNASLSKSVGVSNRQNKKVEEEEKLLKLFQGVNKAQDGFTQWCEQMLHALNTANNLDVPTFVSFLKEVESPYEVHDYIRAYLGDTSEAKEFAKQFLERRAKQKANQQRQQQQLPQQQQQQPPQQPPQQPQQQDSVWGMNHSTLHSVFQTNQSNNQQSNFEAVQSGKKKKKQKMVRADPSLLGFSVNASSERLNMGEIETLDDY
Chain of UniProt P85037 (P85037 whole entry, looked up): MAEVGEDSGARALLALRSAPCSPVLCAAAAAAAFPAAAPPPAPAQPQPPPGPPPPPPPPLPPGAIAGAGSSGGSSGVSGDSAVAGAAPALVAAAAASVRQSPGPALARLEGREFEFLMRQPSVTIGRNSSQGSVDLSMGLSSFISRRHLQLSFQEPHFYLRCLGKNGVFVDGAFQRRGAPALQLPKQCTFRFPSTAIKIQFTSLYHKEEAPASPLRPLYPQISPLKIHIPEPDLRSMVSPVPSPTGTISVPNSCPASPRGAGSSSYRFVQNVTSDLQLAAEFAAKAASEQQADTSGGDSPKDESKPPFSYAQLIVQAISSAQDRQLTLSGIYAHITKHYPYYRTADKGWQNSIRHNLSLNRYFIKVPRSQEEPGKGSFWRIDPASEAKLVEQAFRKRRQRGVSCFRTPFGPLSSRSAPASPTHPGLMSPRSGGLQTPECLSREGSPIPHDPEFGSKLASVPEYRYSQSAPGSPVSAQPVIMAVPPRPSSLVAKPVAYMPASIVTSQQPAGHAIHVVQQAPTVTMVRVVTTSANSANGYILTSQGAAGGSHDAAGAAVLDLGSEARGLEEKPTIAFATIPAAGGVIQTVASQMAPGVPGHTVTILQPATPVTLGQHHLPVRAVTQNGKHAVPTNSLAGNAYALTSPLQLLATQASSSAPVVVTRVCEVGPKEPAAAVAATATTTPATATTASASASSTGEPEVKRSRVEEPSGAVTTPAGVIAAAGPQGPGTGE

Compound in the first experiment: CCN(CCCOc1ccc2c(Nc3cc(CC(=O)Nc4cccc(F)c4)[nH]n3)ncnc2c1)CCOP(=O)(O)O [barasertib]
As to the kind of experiment: log2 fold change, soluble protein after heating vs DMSO (PISA); higher = thermal stabilisation; K562 lysate, 10 uM; active = over 0.2 and 3.5 SD of the protein, either way, in both replicates (recomputed). The essentials:
(§1)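 Dounce homogenisation of K562 pellets in PBS pH 7.4 with 1 mM MgCl2 produced a crude extract, used at 1 mg/mL protein. Exposure to 10 μM compound lasted 30 min, and aliquots were then heated for 3 min across 48°C-58°C, pooled and brought to 0.5% NP-40 at 4°C. The supernatant after 21,000xg for 90 min was quantified by TMTpro 16plex LC-MS/MS with channel sums equalised. Duplicate values are given as log-two fold change in thermal stability relative to solvent controls.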
On to GEMIN4 (UniProt P57678), for which the log2 fold change was 0.041.

For the target ERAL1 (UniProt O75616), the log2 fold change was -0.032.

Regarding EMC7 (UniProt Q9NPA0), the log2 fold change is -0.006.

For the target EED, A0A5F9ZI63, the log2 fold change is -0.029.

In the case of FAM118B (UniProt Q9BPY3), the log2 fold change was 0.004.

Consider GBF1 (UniProt Q92538), for which the log2 fold change is 0.087.

Turning to FAT2 (UniProt Q9NYQ8), the log2 fold change was -0.001.

In the case of FLT4 (UniProt P35916), the log2 fold change is -0.036.

As to ERLIN1 (UniProt O75477), the log2 fold change is 0.008.

In the case of EAPP (UniProt Q56P03), the log2 fold change is -0.048.

For the target GIGYF2 (UniProt Q6Y7W6), the log2 fold change is 0.049.

FOXK1 (UniProt P85037): the log2 fold change is 0.025.

Turning to EIF2B4 (UniProt Q9UI10), the log2 fold change is 0.006.

As to GAPDH (UniProt P04406), the log2 fold change was -0.016.

On to EEF1AKMT4 (UniProt P0DPD7), for which the log2 fold change was 0.126.

In the case of FYCO1 isoform 4 (UniProt Q9BQS8), the log2 fold change is 0.045.

In the case of ETHE1 (UniProt O95571), the log2 fold change is 0.076.

Turning to FBXO22 (UniProt Q8NEZ5), the log2 fold change was 0.025.

With EP300 (UniProt Q09472), the log2 fold change is 0.007.

GEMIN2 (UniProt O14893): the log2 fold change was 0.052.

On to DYNC1I2 isoform 2 (UniProt Q13409), for which the log2 fold change is -0.123.

For the target DYNC1I2 isoform 5 (UniProt Q13409), the log2 fold change was -0.03.

On to FBXO45 (UniProt P0C2W1), for which the log2 fold change was 0.031.

Consider EPB41, A0A2R8Y783, for which the log2 fold change is 0.112.

For the target FYN (UniProt P06241), the log2 fold change is 0.065.

On to GAA (UniProt P10253), for which the log2 fold change is -0.063.

As for FXR2 (UniProt P51116), the log2 fold change was -0.003.

In the case of FPGT (UniProt O14772), the log2 fold change is 0.048.

Take FHOD1 (UniProt Q9Y613): the log2 fold change is 0.042.

Consider EFCAB14 (UniProt O75071), for which the log2 fold change was -0.01.

Regarding DSN1 (UniProt Q9H410), the log2 fold change was 0.007.

Consider FAM83D (UniProt Q9H4H8), for which the log2 fold change was 0.074.

For EWSR1 isoform 5 (UniProt Q01844), the log2 fold change was -0.013.

Take FAM83A (UniProt Q86UY5): the log2 fold change was 0.035.

Consider GABPB1 isoform 3 (UniProt Q06547), for which the log2 fold change is 0.141.

For DUS2 (UniProt Q9NX74), the log2 fold change was -0.026.

With EIF2AK2 (UniProt P19525), the log2 fold change is -0.038.

Compound in another experiment: CC[C@@H]1C(=O)N(C)c2cnc(Nc3ccc(C(=O)NC4CCN(C)CC4)cc3OC)nc2N1C1CCCC1
The description is as above. In short, it runs like this:
as §1
In the case of GEMIN4 (UniProt P57678), the log2 fold change was -0.037.

Consider ERAL1 (UniProt O75616), for which the log2 fold change was 0.065.

Regarding EMC7 (UniProt Q9NPA0), the log2 fold change was 0.034.

As for EED, A0A5F9ZI63, the log2 fold change is 0.005.

For the target FAM118B (UniProt Q9BPY3), the log2 fold change was -0.014.

For GBF1 (UniProt Q92538), the log2 fold change is -0.004.

Turning to FAT2 (UniProt Q9NYQ8), the log2 fold change was 0.016.

FLT4 (UniProt P35916): the log2 fold change was -0.031.

For ERLIN1 (UniProt O75477), the log2 fold change is -0.037.

Consider EAPP (UniProt Q56P03), for which the log2 fold change is 0.06.

With GIGYF2 (UniProt Q6Y7W6), the log2 fold change is 0.093.

On to FOXK1 (UniProt P85037), for which the log2 fold change is -0.007.

For the target EIF2B4 (UniProt Q9UI10), the log2 fold change is 0.04.

With GAPDH (UniProt P04406), the log2 fold change was -0.006.

Take EEF1AKMT4 (UniProt P0DPD7): the log2 fold change is -0.025.

Regarding FYCO1 isoform 4 (UniProt Q9BQS8), the log2 fold change is 0.027.

In the case of ETHE1 (UniProt O95571), the log2 fold change was -0.013.

For the target FBXO22 (UniProt Q8NEZ5), the log2 fold change was 0.011.

For EP300 (UniProt Q09472), the log2 fold change was -0.006.

With GEMIN2 (UniProt O14893), the log2 fold change was 0.033.

As to DYNC1I2 isoform 2 (UniProt Q13409), the log2 fold change is 0.132.

DYNC1I2 isoform 5 (UniProt Q13409): the log2 fold change was -0.012.

Consider FBXO45 (UniProt P0C2W1), for which the log2 fold change was -0.077.

In the case of EPB41, A0A2R8Y783, the log2 fold change was -0.141.

For the target FYN (UniProt P06241), the log2 fold change was -0.351.

For GAA (UniProt P10253), the log2 fold change is -0.006.

As to FXR2 (UniProt P51116), the log2 fold change is -0.021.

Regarding FPGT (UniProt O14772), the log2 fold change is -0.064.

Turning to FHOD1 (UniProt Q9Y613), the log2 fold change was -0.05.

With EFCAB14 (UniProt O75071), the log2 fold change is 0.039.

On to DSN1 (UniProt Q9H410), for which the log2 fold change was 0.034.

Consider FAM83D (UniProt Q9H4H8), for which the log2 fold change is 0.045.

For the target EWSR1 isoform 5 (UniProt Q01844), the log2 fold change is 0.039.

With FAM83A (UniProt Q86UY5), the log2 fold change was -0.001.

For GABPB1 isoform 3 (UniProt Q06547), the log2 fold change was -0.048.

For DUS2 (UniProt Q9NX74), the log2 fold change was -0.033.

Turning to EIF2AK2 (UniProt P19525), the log2 fold change was -0.09.
